Sampled rows, rich in hits. Any-hit rate of the full collection: about 1.4%.
14-3-3 Bad PPI = disrupts binding of bovine 14-3-3 zeta to phospho-Bad peptide; TR-FRET 14-3-3zeta/Dy647-pBad peptide displacement, 1 h; 0.71% of 220,000 active; P63103; inhibition, % at 21.7 µM;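 active = inhibition above about 70%, limit read from the data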;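 note: 0% = full 14-3-3 plus peptide FRET controls and 100% = background without 14-3-3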
bovine MsrA act = bovine methionine sulfoxide reductase A activation | 0.3% of 360,000 active | activation, % at 10.6 µM | purified bovine MsrA, absorbance read-out | AID 602163; in the data active = activation above about 7.5%;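 note: 0% = vehicle and 100% = reference activator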
MsrA inh = inhibits bovine methionine sulfoxide reductase A; purified bovine MsrA, absorbance read-out; inhibition, % at 15.5 µM; 0.75% of 360,000 active; in the data active = inhibition above about 4.5%;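 note: 0% = vehicle wells with enzyme and 100% = reference inhibitor wells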
pCIP destab = lowers stability of the mouse p/CIP coactivator protein; Q05BA5; F442A p/CIP-EGFP cells, EGFP fluorescence, 16 h; decrease of EGFP signal, % at 10 µM; 0.01% of 290,000 active;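 active = EGFP signal decrease of at least 30% at 10 µM or well 3 SD below plate mean, unless failing retest; inactive = the rest, including hits failing retest or dose response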
The depositor's hits bear a star; . = no result given; [ ] = dose if it differs, or a comment.

SMILES	14-3-3 Bad PPI	bovine MsrA act	MsrA inh	pCIP destab
Cc1ccccc1NC(=O)N(C)[C@H]1C[C@H]2c3[nH]c4c(-c5ccccc5)cccc4c3CCN2C(=O)[C@H]1[C@H](C)O	.	.	-1.0	.
OC1(c2cccnc2)CCN(Cc2nnnn2C2CCCCC2)CC1	83.7*	-2.1	-1.0	5.6
O=C(Nc1cccc(-c2nc3cccnc3s2)c1)C1c2ccccc2Oc2ccccc21	90.9*	-2.3	0.7	-6.6
O=C(CN1C(=O)S/C(=C\c2ccc(Cl)cc2)C1=O)NNC(=O)c1ccccc1O	76.7*[fluorescence artefact?]	-9.8	1.6	5.9
COc1ccc(S(=O)(=O)N2CCCc3nc(-c4ccccc4)ccc32)cc1	.	.	-0.2	.
C#CCNC(=O)C[C@H]1C[C@@]2(C(=O)OC)C(=C[C@H](C3CCCC3)O[C@@H]2C)N(CCCCCCCC)C1=O	.	.	0.2	.
CN(C)Cc1nc2ccccc2c(=O)n1Cc1nc(-c2cccc([N+](=O)[O-])c2)cs1	97.7*	-2.1	0.6	0.4
O=C1CCCC2=C1C(c1ccco1)Nc1ccc3ccccc3c12 (stereo not drawn)	72.5*[fluorescence artefact?]	-1.9	2.2	-8.8
O=C1CN(C(=O)COC(=O)c2cc(Cl)ccc2[N+](=O)[O-])c2ccccc2N1	.	-7.5	0.8	.
Oc1cccc(Nc2nc(O)c(/C=C3\C=Nc4ccccc43)s2)c1	73.1*	-3.2	0.8	-52.7
Cc1ccc(S(=O)(=O)N2CC(CBr)=CCC2c2ccccc2)cc1 (stereo not drawn)	.	.	-0.7	.
N#C/C(=C\N1CCN(Cc2ccc3c(c2)OCO3)CC1)c1nc2ccccc2s1	-11.8	-1.8	2.5	-2.0
Cc1ccc(C)c(-n2sc3ccc(F)cc3c2=O)c1	.	13.0*	1.3	.
O=C(CNCC1CCCCC1)Nc1ccccc1N1CCCCC1	80.4*	-0.4	-1.2	-15.1
Cc1cc2ccccn2c1C(=O)c1ccc(N/N=C/c2ccc(C(=O)O)cc2)c([N+](=O)[O-])c1	73.4*	-7.0	0.3	-8.7
CN(C)c1ccc(/C=C(\NC(=O)c2ccccc2)C(=O)NCc2ccncc2)cc1	.	-4.4	4.7*	-4.3
CC(C)c1ccc(NS(=O)(=O)c2ccc3[nH]cc(C(=O)N4CCC(C(N)=O)CC4)c(=O)c3c2)cc1	96.1*[fluorescence artefact?]	-0.6	-0.3	-0.2
Cn1c(-c2ccc(Br)cc2)cnc1NCc1cccnc1	79.0*	-0.8	-1.1	4.4
CC(C)Oc1ccc(/C=C(\C#N)C(=O)NC2CC2)cc1	.	-2.4	2.2	.
COc1ccc(C=NNC(=O)NN=Cc2ccc(OC)c(OC)c2)cc1OC	.	-5.1	2.8	.
COCc1cc(C)nc(OCC(=O)N/N=C/c2ccc(O)cc2O)c1C#N	-2.6	-3.4	4.5*	-9.1
O=C(C(c1ccccc1)c1ccccc1)N1CCN(Cc2ccncc2)CC1	75.5*	-6.0	0.6	-7.2
CCNC(=O)N(C)[C@H]1C[C@H]2c3[nH]c4c(-c5ccc6c(c5)OCO6)cccc4c3CCN2C(=O)[C@H]1[C@H](C)O	.	.	1.3	.
O=C(N/N=C\c1ccc(Cl)s1)C1COc2ccccc2O1 (stereo not drawn)	1.1	-1.3	0.5	11.6
Cn1c2ccccc2c(=O)c2c(=O)n(C3CCCCCC3)c(C3CCCCC3)nc21	86.5*	-2.2	-1.4	-5.9
SMILES	14-3-3 Bad PPI	bovine MsrA act	MsrA inh	pCIP destab
C#CC1c2ccccc2CCN1CC=C (stereo not drawn)	.	.	-0.8	.
Cc1cc(/C(N)=N/OC(=O)c2cccc(Cl)c2)no1	6.6	-0.2	-0.7	-9.2
Cc1cc(C(=O)Nc2nnc(-c3ccccc3)s2)no1	1.9	-7.6	4.6*	-10.1
O=C(Nc1ccc2oc(=O)ccc2c1)c1ccc(-c2ccc(Cl)cc2)o1	45.6	-9.5	0.1	-13.5
CC1=C(C(=O)Nc2ccccc2F)C(c2cccs2)NC(=S)N1 (stereo not drawn)	-7.5	-5.3	0.2	-11.6
O=C(Nc1ccc2oc(=O)ccc2c1)c1ccc(-c2ccccc2[N+](=O)[O-])o1	26.4	-0.4	-1.0	-7.1
Cc1cc(C(=O)OCC(=O)NCc2ccco2)c(C)n1-c1ccc(F)cc1	-7.4	8.5*	-0.9	1.9
O=C(C(c1ccccc1)c1ccccc1)N1CCN(Cc2ccccn2)CC1	71.0*	-6.1	0.5	-5.1
O=C(c1cccs1)N1CCC(Cc2ccccc2)CC1	-0.6	0.1	-0.7	-3.2
C/C(=N/Nc1ccc(C(=O)O)cc1)c1ccc(O)c(O)c1O	-13.1	-9.2	4.6*	6.7
COc1ccccc1-c1ccc(OCCCN2CCC(C(O)(c3ccccc3)c3ccccc3)CC2)cc1	.	.	-0.1	.
COc1cc(/C=N/NC(=O)c2sc(N)c(C#N)c2C)ccc1O	7.2	-15.8	8.4*	-26.5
C[C@H](O)[C@@H]1C(=O)N2CCc3c([nH]c4c(-c5ccc6c(c5)OCO6)cccc34)[C@@H]2C[C@@H]1N(C)C(=O)Nc1ccccc1	.	.	-0.1	.
COC(=O)c1cc2c(c3c4cc(F)ccc4n(S(=O)(=O)c4ccc(C)cc4)c13)C(=O)N(c1ccc(OC)cc1)C2	.	.	0.2	.
O=C(NC1CCCN(Cc2ccc(Cl)cc2)C1)C1CCC1 (stereo not drawn)	.	-5.8	-0.9	-11.8
COc1ccc(NC(=O)c2ccc(Cl)nc2)cc1S(=O)(=O)N1CCCCC1	91.1*	-11.7	-1.2	3.1
C[C@@H]1CN(C(=O)OC(C)(C)C)CCN1c1ccc(N2CCS(=O)(=O)CC2)c(C#N)c1	.	.	0.0	.
CCOc1ccc(/C=C/C(=O)N(CC)CC(=O)Nc2ccc3c(c2)OCCO3)cc1OCC	.	-3.6	1.2	-23.6
CN1CCN(S(=O)(=O)c2ccc(N3CCN(S(=O)(=O)/C=C/c4ccccc4)CC3)nc2)CC1	71.6*	-1.5	0.9	-10.4
COc1ccc(CCC(C)Nc2cccc(F)c2)cc1 (stereo not drawn)	86.2*	1.0	1.7	-13.0
CCCCNC(=O)CC1S/C(=N/N=C/c2ccc(OC)cc2)NC1=O (stereo not drawn)	-6.8	-1.2	0.6	9.8
COc1ccc(C)cc1N(C(=O)c1ccccc1)c1nc2ccccc2s1	1.2	1.1	-0.9	-1.7
COc1cccc(CN2CCN(C(=O)CC(C)C)CC2)c1	34.0	2.2	-0.7	1.1
COc1ccc(-n2c(Cc3ccccc3)nnc2SCc2ccc([N+](=O)[O-])cc2)cc1	-10.5	-4.0	1.5	2.0
CCOC(=O)c1ccc(NC(=O)COc2ccccc2OC)cc1	82.9*	-0.7	0.0	-12.4
SMILES	14-3-3 Bad PPI	bovine MsrA act	MsrA inh	pCIP destab
OCC(CCc1c[nH]c2ccccc12)c1c[nH]c2ccccc12 (stereo not drawn)	.	.	-0.7	.
O=C(CSCc1ccccc1Br)N/N=C/c1ccccc1C(=O)O	82.9*	-2.5	1.5	19.7
Cc1nc(SCc2c(F)cccc2Cl)n[nH]1	84.6*	0.1	-0.6	0.8
Cc1cc(Cl)ccc1OCCCC(=O)Nc1cccnc1	74.7*	1.7	-1.2	5.4
Cn1c(=O)oc2ccc(S(=O)(=O)Nc3ccc(Cl)cc3[N+](=O)[O-])cc21	.	.	0.8	.
Cc1cc(NN)nc(NS(=O)(=O)c2ccccc2)n1	-6.8	-0.1	1.3	-14.3
C#CCN(C[C@H]1[C@H](OC(=O)Nc2cccs2)[C@H](OC(=O)Nc2cccs2)CN(C(=O)OC(C)C)N1C(=O)OC(C)C)S(=O)(=O)c1ccc(C)cc1	.	.	-0.1	.
Nc1nc(NC(=O)c2cccs2)nn1-c1ccccc1	82.5*	-13.2	-0.7	10.0
CCCCCCCCN1C(=O)[C@@H](CC(=O)NCCCOC)C[C@@]2(C(=O)OC)C1=C[C@H](C1CCCC1)O[C@@H]2C	.	.	-0.5	.
